{"source": "PubChem BioAssay AID1628", "about": "(Sanford-Burnham Center for Chemical Genomics, 2009)", "note": "The campaign covered roughly 190,000 compounds. About 930 (0.49%) were called active. This is one part of the list. Measured potencies and affinities stand elsewhere. Values without a mark were called inactive.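 Rule for the calls: active = z-score of insulin promoter reporter brightness in nuclei below -3 at 5 µM, with at least 500 cells counted; inconclusive = wells with under 500 cells, flagged as toxic or sparse; inactive = the rest.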", "data": [{"test": "insulin promoter down-regulators in MIN6 cells, imaging, high-content screening, mouse beta cells (AID 1628)", "conditions": "MIN6 insulin promoter GFP reporter, at 5 µM, stronger effect = lower value", "values": [{"compound": "C=CCc1ccccc1OCC(O)CN1CCN(CCN2C(=O)c3cccc4cccc(c34)C2=O)CC1", "note": "(centres undefined)", "z-score": "-5.75 (active)"}, {"compound": "CN1C=CC2=C(C#N)C(N)C(C#N)(C#N)C(c3ccccc3)C2C1", "note": "(centres undefined)", "z-score": 10.1}, {"compound": "COc1ccc(N2CCN(C(=O)CSc3nc4c(c(=O)n(C)c(=O)n4C)n3C(C)C)CC2)cc1", "z-score": "-3.09 (active)"}, {"compound": "CCn1c(C)[n+](CC)c2ccc(S(=O)(=O)N(C)C)cc21", "z-score": "-3.4 (active)"}, {"compound": "CCN(CC)CCn1c(=S)[nH]c2ccc(Cl)cc2c1=O", "z-score": 3.97}, {"compound": "CC(C)(C)NC(=O)N1CCC(CO)(Cc2ccccc2Cl)CC1", "z-score": "-3.59 (active)"}, {"compound": "CCOC(=O)CC1C(=O)NCCN1S(=O)(=O)c1ccc(Cl)cc1Cl", "note": "(centres undefined)", "z-score": 3.29}, {"compound": "C1=C(N2CCOCC2)/C(=C/c2nc3ccccc3[nH]2)CC1", "z-score": 3.43}, {"compound": "CCN1C(=O)/C(=C/C=C2\\N(CC)c3cc(S(=O)(=O)N(C)C)ccc3N2c2ccccc2)SC1=S", "z-score": 13.2}, {"compound": "Cc1sc2nc(-c3cccs3)nc(N3CCCN(C)CC3)c2c1C", "z-score": "-3.73 (active)"}, {"compound": "C=CCn1c(SCC(=O)Nc2nccs2)nnc1-c1cc2cccc(OC)c2o1", "z-score": "-3.45 (active)"}, {"compound": "COCCNC(=S)N/N=C(\\C)c1ccc2cc(OC)ccc2c1", "z-score": 3.43}, {"compound": "Cc1cccc(-c2nnc3sc(-c4ccccc4C)nn23)c1", "z-score": "-3.32 (active)"}, {"compound": "COc1cccc(C(=O)Nc2ccccc2C(=O)N2CCCC2)c1", "z-score": 3.3}, {"compound": "O=[N+]([O-])c1ccc(N/N=C/c2sc(N3CCOCC3)nc2-c2ccccc2)c(S(=O)(=O)Nc2ccccc2Cl)c1", "z-score": 13.1}, {"compound": "NC(=S)n1[nH]c(-c2ccc([N+](=O)[O-])cc2)c(N=Nc2cccc(Cl)c2)c1=O", "z-score": "-3.23 (active)"}, {"compound": "COc1ccccc1NC(=O)c1ccc(-c2ccccc2[N+](=O)[O-])o1", "z-score": 1.05}, {"compound": "O=c1c2cccc3c(N4CCOCC4)ccc(c32)c2nc3ccccc3n12", "z-score": 9.75}, {"compound": "O=C1c2cccc3c(O)ccc(c23)C(=O)N1Cc1ccco1", "z-score": 12.8}, {"compound": "COCCN1C(=O)/C(=C/c2ccc(N3CCCC3)cc2)SC1=S", "z-score": 16.8}, {"compound": "CCOC(=O)C1C(=O)CC(C)(O)C(C(=O)OCC)C1c1ccccc1", "note": "(centres undefined)", "z-score": 0.91}, {"compound": "CC(=O)c1c(C)[nH]c(-c2ccccc2)nc1=S", "z-score": 5.61}, {"compound": "Nc1ccc(C(=O)N/N=C/c2sc(N3CCOCC3)nc2-c2ccccc2)cc1", "z-score": "-4.08 (active)"}, {"compound": "COc1cc(C)c(Cl)cc1S(=O)(=O)NCc1ccncc1", "z-score": "-4.94 (active)"}, {"compound": "Cc1cc(NC(=O)C2CC(=O)OC2c2ccccc2)no1", "note": "(centres undefined)", "z-score": "-4.4 (active)"}, {"compound": "Cc1ccc(C)c(NC(=S)N2CCCCCC2)c1", "z-score": 0.89}, {"compound": "O=C1Nc2ccc(NS(=O)(=O)c3cccs3)c3cccc1c23", "z-score": 1.61}, {"compound": "Cc1nc([N+](=O)[O-])c(N2CCN(Cc3ccccc3)CC2)n1Cc1ccccc1", "z-score": "-3.12 (active)"}, {"compound": "CCCCCn1nc(-c2ccccc2)c2nc3ccccc3nc21", "z-score": 4.99}, {"compound": "O=C(NCCN1CCCC1)C1(S(=O)(=O)c2ccc(Cl)cc2)CC1", "z-score": 3.06}, {"compound": "Cc1ccc(N=C2NC(=O)/C(=C/c3cn(C)c4ccccc34)S2)cc1C", "z-score": 3.02}, {"compound": "CCOC(=O)c1[nH]c2ccc(OC)cc2c1NS(=O)(=O)c1ccc(Cl)s1", "z-score": "-4.98 (active)"}, {"compound": "CC1CC(C)CN(C(=O)C(NS(=O)(=O)c2ccc3c(c2)oc(=O)n3C)C(C)C)C1", "note": "(centres undefined)", "z-score": "-5.42 (active)"}, {"compound": "O=[N+]([O-])c1ccc(-c2ccc(/C=N/Nc3nc(NCc4ccccc4)nc(N4CCOCC4)n3)o2)cc1", "z-score": 9.01}, {"compound": "CCN(CC)c1ccc(/C=N/NC(=O)c2cccc(S(=O)(=O)N3CCOCC3)c2)c(O)c1", "z-score": "-6.39 (active)"}, {"compound": "CCOC(=O)c1sc(NC(=O)c2sccc2C)cc1C", "z-score": 3.1}, {"compound": "Cc1ccc(OCCN2CCN(C(=O)CCC(=O)Nc3nnc(C)s3)CC2)cc1", "z-score": 0.99}, {"compound": "CN1CCN(Cc2nc(N)nc(Nc3ccc4c(c3)OCCO4)n2)CC1", "z-score": 4.73}, {"compound": "Oc1ccc2ccccc2c1N=Nc1ccccn1", "z-score": "-8.6 (active)"}, {"compound": "Cc1sc2ncn(CC(=O)NCCCC(=O)N3CCN(c4ncccn4)CC3)c(=O)c2c1C", "z-score": "-4.71 (active)"}, {"compound": "C[N+](C)(C)CCCNC(=O)c1ccc(/C=N/O)nc1", "z-score": 0.8}, {"compound": "CCN(c1ccccc1)S(=O)(=O)c1ccc(C(=O)Nc2nnc(C3CC3)o2)cc1", "z-score": "-3.06 (active)"}, {"compound": "O=C(Nc1ccc(F)cc1)NC1CCN(Cc2ccccc2)CC1", "z-score": "-3.27 (active)"}, {"compound": "CCCCc1nnc(NC(=O)CSc2nc(O)c(Cc3ccccc3)c(=O)[nH]2)s1", "z-score": 2.27}, {"compound": "Cc1ccc(/C=[N+](\\[O-])c2ccc(N(C)C)cc2)c2nsnc12", "z-score": 4.9}, {"compound": "O=C(NCc1cn2ccccc2n1)c1ccco1", "z-score": 3.67}, {"compound": "CCCCCCc1cc2cc(-c3nnc(-c4cc(OC)c(OC)c(OC)c4)o3)c(=O)oc2cc1O", "z-score": 9.96}, {"compound": "CC1CCCC(C)N1C(=O)CSc1nnc(-c2cccs2)o1", "note": "(centres undefined)", "z-score": 3.46}, {"compound": "CCCCn1c(=O)[nH]c2nc3cc(N)ccc3nc2c1=O", "z-score": 4.83}, {"compound": "FC(F)C(F)(F)C1=CC(c2ccccc2)=NCCN1", "z-score": "-3.16 (active)"}, {"compound": "CCN(CC)C(=O)Oc1cc(=O)n(C)c2ccccc12", "z-score": "-3.24 (active)"}, {"compound": "c1ccc2c(c1)CCN(CCCNc1nc3ccccc3n3cnnc13)C2", "z-score": "-3.05 (active)"}, {"compound": "CC(C)N=c1scc(-c2ccco2)n1/N=C/c1ccc(O)c(O)c1", "z-score": "-5.1 (active)"}, {"compound": "CCOc1cccc(-c2nnc3sc(-c4cc(OC)c(OC)c(OC)c4)nn23)c1", "z-score": "-3.61 (active)"}, {"compound": "COCCn1c(C)cc(C(=O)CSc2ncnc3sc4c(c23)CCC4)c1C", "z-score": "-8.03 (active)"}, {"compound": "CCc1ccc(C(O)(c2ccccc2OC)C(CN2CCOCC2)c2ccccc2)cc1", "note": "(centres undefined)", "z-score": "-3.08 (active)"}, {"compound": "CN(C)c1ccc(/C=C2\\SC(=S)N(Nc3ncc(C(F)(F)F)cc3Cl)C2=O)cc1", "z-score": 4.86}, {"compound": "O=S(=O)(Nc1cc2nc3ccccc3nc2n1Cc1ccccc1)c1ccc(Cl)cc1", "z-score": 15.3}, {"compound": "Cn1c(=O)n(Cc2ccccc2F)c(=O)c2c1nc1n2CCN1Cc1ccco1", "z-score": 2.8}]}]}
